The values that follow come from PubChem BioAssay AID2472 (National Center for Advancing Translational Sciences (NCATS), 2010).

Out of some 290,000 compounds screened, about 2,000 (0.69%) were called active. Shown is part of a subset that was picked to be rich in actives. A number with no mark means an inactive call. No stated cut-off is given here; in the data, active means activity change below about -30%; inactive means the rest, inconclusive results apart.
On the % scale 0 is the no-effect control and ±100 the full control effect.

The nature of the assay: qHTS Assay for Inhibitors of Fructose-1,6-bisphosphate Aldolase from Giardia Lamblia: Coupling assay counterscreen. The note with it: coupling enzyme system counterscreen, AmpLite Red fluorescence; at 58.2 µM (top of the series). The method in brief:
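Counterscreen of the coupled detection system alone, without aldolase: glyceraldehyde-3-phosphate coupling enzymes plus AmpLite Red readout. Compounds at 57.5 uM final, 10 min RT preincubation, 20 min RT reaction, fluorescence 525/598 nm.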
Background: Quantitative high-throughput screening tests each substance at several concentrations.
Consider `CCOc1cc(-c2cc(-c3ccc(NC(C)=O)cc3)nc(N)c2C#N)ccc1O`, for which the activity change, negative = inhibition was -0.764%.
The figure for `CN(CCC(=O)Nc1cc(S(=O)(=O)N(C)C)ccc1Cl)CC(=O)Nc1ccc(F)cc1` is 0.642%.
Take `CN(NS(=O)(=O)c1cccs1)c1ncc(C(F)(F)F)cc1Cl`: the activity change, negative = inhibition is 1.61%.
The figure for `Cc1ccc(S(=O)(=O)c2c(N)n(C)c3nc4ccccc4nc23)cc1` is -4.65%.
For the compound `CCOC(=O)C1=C(c2ccc(OC)cc2)C(=O)c2ccccc2C1=O`, the activity change, negative = inhibition was -63.5% (active).
In the case of `Cc1onc(-c2ccccc2Cl)c1C(=O)OCC(=O)c1ccccc1`, the activity change, negative = inhibition was -1.67%.
As for `Cc1ccc(C(=O)Nc2cccc3ncccc23)cc1[N+](=O)[O-]`, the figure is 0.485%; as for `CC(C)(C)OC(=O)NCCCC1=CC2=CC(=O)C(C)(OC(=O)c3ccco3)C(=O)C2=CO1` (stereo unspecified), -0.316%; as for `Cn1c(CCN2CCCC2)nc2cc(NS(=O)(=O)c3ccccc3)ccc21`, -1.06%.
The figure for `CC(C)(c1ccccc1)c1ccc(OCCN2CCCC2)cc1` is 1.45%.
With `CCOC(=O)CSc1nccc(N(C)C)c1C#N`, the activity change, negative = inhibition was -0.791%.
The figure for `C=CC1=C2C=C(C3CC3)N(CC(C)C)C=C2C(=O)C(C)(OC(=O)c2ccco2)C1=O` (stereo unspecified) is -42.6% (active); for `Cc1nn(-c2ccccc2)c(Cl)c1/C=C/C(=O)c1ccc(O)cc1` it is 6.85%.
As for `Oc1cc(O)c2c(c1)OC(c1ccc(O)c(O)c1)C(O)C2` (stereo unspecified), the figure is -34.5% (active); as for `CNS(=O)(=O)c1ccc(NC(=O)Nc2ccc3c(c2)OCO3)cc1`, -1.22%; as for `COc1ccc2[nH]cc(CCNc3ncnc4ccc(-c5ccccc5CN(C)C)cc34)c2c1`, -1.31%.
As to `O=c1c(O)c(Br)ccc2c(Br)c(O)c(O)c(O)c12`, the activity change, negative = inhibition was -45.3% (active).
As to `Cc1cc(C(F)F)n2nc(C(=O)Nc3ccc(S(=O)(=O)NC45CC6CC(CC(C6)C4)C5)cc3)nc2n1`, the activity change, negative = inhibition was 0.756%.
Take `COc1c(O)ccc2c1CN1CCc3cc4c(cc3C1C2)OCO4` (stereo unspecified): the activity change, negative = inhibition was -31.7% (active).
For `COc1ccc(C2/C=C\CN(Cc3ccco3)C(C)C(=O)N2Cc2ccc(F)cc2)cc1` (stereo unspecified), the activity change, negative = inhibition is -1.36%.
Consider `CC(C)(C)c1ccc(NC(=O)NCc2ccco2)cc1`, for which the activity change, negative = inhibition was -0.174%.
As for `O=S(=O)(Nc1ccc2nc(-c3ccco3)[nH]c2c1)c1ccccc1`, the figure is -35.1% (active); as for `CC(C)(C)OC(=O)NCCCCC1=CC2=CC(=O)C(C)(OC(=O)c3cccs3)C(=O)C2=CO1` (stereo unspecified), 0.595%.
With `COc1ccc(-c2c3c(=O)n(C)c(=O)n(C)c3cn2NC(C)=O)cc1`, the activity change, negative = inhibition was -2.71%.
For the compound `C[C@@H](O)[C@@H]1NC(=O)[C@H](CCCCN)NC(=O)[C@H](Cc2c[nH]c3ccccc23)NC(=O)[C@H](Cc2ccccc2)NC(=O)[C@H](Cc2ccccc2)NC(=O)[C@H](CC(N)=O)NC(=O)[C@H](CCCCN)NC(=O)[C@@H](NC(=O)[C@@H]2CCCN2)CSSC[C@@H](C(=O)N[C@@H](CCCCN)C(=O)O)NC(=O)[C@H](CO)NC(=O)[C@H](CO)NC(=O)[C@H](Cc2ccccc2)NC1=O`, the activity change, negative = inhibition is -0.403%.
The figure for `COc1cc(-c2c(-c3ccc4c(c3)OCO4)noc2C)ccc1F` is 4.94%.
`O=C(NCc1ccco1)O[C@@H]1C(=O)c2cc(Br)ccc2O[C@H]1c1ccc2c(c1)OCO2`: the activity change, negative = inhibition was -0.223%.
The figure for `N#CC1=C(N)Oc2[nH]c(=S)[nH]c(=O)c2C12C(=O)Nc1ccccc12` (stereo unspecified) is -33.1% (active); for `NC(=O)C1CCN(C(=O)CC2C(=O)NCCN2Cc2cccc(Oc3ccccc3)c2)CC1` (stereo unspecified) it is -8.79%; for `CCOc1ccc(NC(=O)CCC(=O)N/N=C/c2ccc([N+](=O)[O-])s2)cc1` it is 0.71%.
As for `N#Cc1cccc(NC(=O)CN2CCCCCC2)c1`, the figure is 0.599%; as for `CCN(CC)c1ccc(C(=O)Nn2c(C)nc3ccccc3c2=O)cc1`, 2.59%; as for `CCOC(=O)c1ccccc1C(=O)N1CCOCCOCCOCC1`, -0.445%.
The figure for `Cc1ccc2cc3cc(C(=O)N4CCCCCC4)oc3nc2c1` is -75.9% (active); for `CCOC(=O)c1c(C)[nH]c(C)c1S(=O)(=O)N(C)CC(=O)Nc1ccccc1C` it is 0.829%; for `Cc1ccc(-c2nc3ccccc3[nH]c2=O)cc1` it is 1.32%.
Regarding `COC(=O)C1=C(C(=O)OC)[C@@H]2N(C)c3ccccc3[C@@]23C[C@@H](C(=O)OC)N(S(=O)(=O)c2cccs2)C3=N1`, the activity change, negative = inhibition is -0.105%.
Consider `CCCCCCCCCc1ccc(OCCOCCOCCOCCOCCOCCOCCOCCOCCO)cc1`, for which the activity change, negative = inhibition is 0.692%.
The figure for `COc1cccc(OCc2cc(C(=O)N3CCN(C(=O)c4ccco4)CC3)no2)c1` is -0.102%; for `C=CC(C1=CC(=O)C=CC1=O)c1ccc(O)cc1` (stereo unspecified) it is -27%; for `C[n+]1ccc(/C=C/c2c[nH]c3ccccc23)cc1` it is -48.5% (active).
The figure for `NCCCNCCCCN(CCCN)/[N+]([O-])=N/O` is 1%.
As for `O=C(Nc1ccccc1N1CCOCC1)c1ccc(OCc2cscn2)cc1`, the figure is -3.06%; as for `O=C(CN1CCOCC1)N/N=C/c1ccc(-c2ccc(Br)cc2)o1`, -3.01%.
Consider `CCN1C(=O)c2cccc3c(S(=O)(=O)Nc4ccccc4O)ccc1c23`, for which the activity change, negative = inhibition was -10.8%.
As to `Clc1ccccc1-c1cc(NCCN2CCOCC2)ncn1`, the activity change, negative = inhibition is 2.16%.
